20 molecules from PubChem BioAssay (NCATS) can be followed below.

SMILES strings stand for the structures. Values without a mark were called inactive. Inconclusive results are not listed. The source made the active and inactive calls. The call rests on the fitted dose curve; in most records, active means well fitted curve in the direction sought with a large enough effect; inconclusive means small, poorly fitted or top-dose-only effect, or another doubt; inactive means no such curve, though single readings can be large; an effect the other way counts as inactive or inconclusive.

Assay [1] in a line: Cell Viability - LYMP2-001 (AID 921).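 Further: cells exposed to compound for 24 h at 37 °C; nearly all actives have a fitted effect of over 70% in size.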 Further: potency means the concentration at half of the fitted maximal effect. Particulars: LYMP2-001 lymphoblastoid cell viability; series mostly up to 92.2 µM. An outline of the steps: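 Steps: seed 2500 lymphoblastoid cells/well; 5 hr, 37 C; add compound; 24 hr, 37 C; CellTiter-Glo reagent, 30 min room temperature; read luminescence. Concentration-response modeled by Hill equation for AC50.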
Assay [2] in a line: MultiTox-Fluor Cytotoxicity Assay - LYMP1-001 - Live Cells (AID 947). Further: potency means the concentration at half of the fitted maximal effect. Particulars: LYMP1-001 lymphoblastoid cells, live-cell protease fluorescence viability; series mostly up to 92.2 µM.
The nature of assay [3]: Cell Viability - LYMP1-002 - Assay at 16 hr (AID 948). Further: potency means the concentration at half of the fitted maximal effect. Particulars: LYMP1-002 lymphoblastoid cell viability; series mostly up to 92.2 µM. An outline of the steps: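 Seed 2500 LYMP1-002 cells per well in complete medium and hold 5 hr at 37 C. Add compound across a concentration series and incubate 16 hr at 37 C. Add CellTiter-Glo, wait 30 min at room temperature, read luminescence.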

The nature of assay [4]: MultiTox-Fluor Cytotoxicity Assay - LYMP1-002 - Live Cells (AID 955). Further: potency means the concentration at half of the fitted maximal effect. Particulars: LYMP1-002 lymphoblastoid live-cell protease fluorescence viability; series mostly up to 46.1 µM. The gist of the method: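 Cells were seeded at 2500 per well and incubated 5 hr. Compounds were then added for 16 hr at 37 C, followed by MultiTox-Fluor reagent for 60 min at room temperature and fluorescence reading of viable-cell protease signal.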

Assay [5] is described as follows: MultiTox-Fluor Cytotoxicity Assay - LYMP1-002 - Dead Cells (AID 960). Further: nearly all actives have a fitted effect of over 60% in size. Further: potency means the concentration at half of the fitted maximal effect. Particulars: LYMP1-002 lymphoblastoid cells, dead-cell protease fluorescence; series mostly up to 46.1 µM. An outline of the steps: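 Cells were plated, rested 5 hr, then treated with compound dilution series for 16 hr at 37 C. After adding substrate reagent and 60 min at room temperature, dead-cell protease fluorescence gave concentration-response curves fitted by the Hill equation.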

Assay [6] is described as follows: MultiTox-Fluor Cytotoxicity Assay - LYMP1-003 - Dead Cells (AID 961). Further: nearly all actives have a fitted effect of over 70% in size. Further: potency means the concentration at half of the fitted maximal effect. To be noted: LYMP1-003 lymphoblastoid cells, dead-cell protease fluorescence; series mostly up to 92.2 µM. An outline of the steps: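 LYMP1-003 human lymphoblastoid cells (2500/well) exposed to compound 16 h at 37 C in complete medium; dead-cell protease read with bis-AAF-R110 fluorescence (Ex/Em 485/520) after 60 min at room temperature. Normalized to DMSO and 15 uM tetraoctylammonium bromide; AC50 from Hill fit.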

Assay [7] in a line: Cell Viability - LYMP1-003 - Assay at 24 hr (AID 963). Further: potency means the concentration at half of the fitted maximal effect. To be noted: LYMP1-003 lymphoblastoid cell viability; series mostly up to 92.2 µM. The gist of the method: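 Cytotoxicity is scored as a concentration-dependent fall in ATP-linked luciferase signal in human lymphoblastoid LYMP1-003 cells treated 24 hr at 37 C in complete culture medium.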
A short description of assay [8]: Cell Viability - LYMP1-003 - Assay at 40 hr (AID 964). Further: nearly all actives have a fitted effect of over 60% in size. Further: potency means the concentration at half of the fitted maximal effect. To be noted: LYMP1-003 lymphoblastoid viability; series mostly up to 92.2 µM. The gist of the method:
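Luminescent ATP signal (CellTiter-Glo) served as the viability read-out after 40 hr compound treatment of human lymphoblastoid LYMP1-003 cells at 37 C. Decreases in ATP were fitted with the Hill equation to give AC50.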

Assay [9] in a line: Cell Viability - LYMP2-003 (AID 965).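 Further: cells exposed to compounds for 24 h before reading; nearly all actives have a fitted effect of over 50% in size.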 Further: potency means the concentration at half of the fitted maximal effect. Particulars: LYMP2-003 lymphoblastoid cell viability; series mostly up to 92.2 µM. An outline of the steps: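 Seed 2500 lymphoblastoid cells/well; incubate 5 hr, 37 C; add compounds; incubate 24 hr, 37 C; add CellTiter-Glo, 30 min RT; read luminescence. AC50 from Hill fit.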
Assay [10] is described as follows: Cell Viability - LYMP2-004 (AID 966).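 Further: cells exposed to compound for 24 h; nearly all actives have a fitted effect of over 65% in size.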 Further: potency means the concentration at half of the fitted maximal effect. Particulars: LYMP2-004 lymphoblastoid cell viability, qHTS; series mostly up to 92.2 µM. An outline of the steps: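 qHTS cytotoxicity: human lymphoblastoid line, 24 hr compound treatment, 37 C, complete medium. Viability read as cellular ATP via luciferase luminescence; tetraoctylammonium bromide served as positive control.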
(Quantitative high-throughput screening tests each substance at several concentrations.)

Assay [11] can be described thus: Confirmation and Secondary Assay for Modulators of Hemoglobin Beta Chain Splicing at IVS2 654 locus (AID 910).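 Further: HeLa cells stably carrying EGFP split by mutant beta-globin IVS2-654 intron.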 Particulars: HeLa EGFP-654 splicing reporter, GFP fluorescence, 48 h; series mostly up to 46.1 µM. The gist of the method: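 HeLa cells stably expressing EGFP interrupted by β-globin IVS2-654 intron, seeded overnight in Opti-MEM/2% FCS, then treated 2 days at 37 °C. Restored splicing read as total peak GFP intensity per well by laser scanning cytometry (488 nm excitation, 500–520 nm emission); 500 nM antisense PNA as control.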

The nature of assay [12]: Confirmation and Secondary Assay for Modulators of Hemoglobin Beta Chain Splicing at IVS2 705 locus (AID 930).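 Further: HeLa cells stably expressing the EGFP-705 splicing reporter; GFP fluorescence per well restored by corrected splicing of the IVS2-705 intron in EGFP.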 Particulars: HeLa EGFP-705 splicing reporter, GFP fluorescence, 48 h; series mostly up to 46.1 µM. An outline of the steps: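 Stable HeLa line with EGFP disrupted by mutant beta-globin intron 2 (705). Overnight attachment, then 2 days of compound at 37C, 5% CO2. Signal: peak GFP intensity summed over objects 5-250 µm.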

A short description of assay [13]: qHTS Assay for Identification of Small Molecule Agonists for Thrombopoietin (TPO) Signaling Pathway (AID 917). Particulars: TPO signaling pathway reporter cells, agonist qHTS, stimulated with TPO at its EC50; series mostly up to 38.5 µM. The gist of the method: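 Cell-based luciferase reporter screen. Mouse Ba/F3 line stably expressing human TPO receptor; IL-3 removed overnight before plating. Co-treatment with compound and EC50 TPO (26 pM), 24 hrs at 37 C, then luminescence.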

Assay [14] addresses Muscarinic acetylcholine receptor M1 (Rattus norvegicus) (UniProt P08482). Description: qHTS Assay for Antagonists of Acetylcholine Muscarinic M1 Receptor: Kinetic Measurement of Intracellular Calcium Response (AID 943).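 Further: Fluo-4 calcium signal as peak divided by basal fluorescence over 4 min; nearly all actives have a fitted effect of over 75% in size.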 Particulars: M1-expressing cells, kinetic intracellular calcium fluorescence; series mostly up to 35.3 µM. The gist of the method: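 Antagonism is measured as inhibition of the carbachol-evoked calcium rise in CHO cells transfected with rat M1. Cells are dye-loaded, exposed to compound for 10 min, then stimulated with 100 nM carbachol (EC80).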

For assay [15] the target is unchanged. In words: qHTS Assay for Antagonists of Acetylcholine Muscarinic M1 Receptor: Measurement of IP-One Response (AID 944). Further: nearly all actives have a fitted effect of over 75% in size. Further: potency means the concentration at half of the fitted maximal effect. To be noted: CHO-M1 cells, IP-One HTRF, antagonist mode; series mostly up to 46.1 µM. The gist of the method: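 Antagonist mode with rat M1 receptor transfected into CHO cells. Compound is added first for 10 min, carbachol at its EC80 follows for 30 min, and lysis reagents then allow TR-FRET detection of accumulated IP1.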

For assay [16], the target named is Pyruvate kinase (Leishmania mexicana) (UniProt Q27686). Description: qHTS Validation Assay for Inhibitors of Leishmania Mexicana Pyruvate Kinase (AID 945). To be noted: purified L. mexicana pyruvate kinase, enzyme activity, E451W mutant enzyme; series mostly up to 57.5 µM. An outline of the steps:
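Mutant LmPYK (E451W), 0.2 nM, plus 0.5 mM PEP and 0.1 mM ADP in 50 mM imidazole pH 7.2 containing 0.01% Tween 20 and 0.05% BSA. Incubated 1 h at room temperature; luminescence via PKLight, normalized to DMSO.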

Chain of Muscarinic acetylcholine receptor M1 (Rattus norvegicus) (P08482 whole entry, looked up): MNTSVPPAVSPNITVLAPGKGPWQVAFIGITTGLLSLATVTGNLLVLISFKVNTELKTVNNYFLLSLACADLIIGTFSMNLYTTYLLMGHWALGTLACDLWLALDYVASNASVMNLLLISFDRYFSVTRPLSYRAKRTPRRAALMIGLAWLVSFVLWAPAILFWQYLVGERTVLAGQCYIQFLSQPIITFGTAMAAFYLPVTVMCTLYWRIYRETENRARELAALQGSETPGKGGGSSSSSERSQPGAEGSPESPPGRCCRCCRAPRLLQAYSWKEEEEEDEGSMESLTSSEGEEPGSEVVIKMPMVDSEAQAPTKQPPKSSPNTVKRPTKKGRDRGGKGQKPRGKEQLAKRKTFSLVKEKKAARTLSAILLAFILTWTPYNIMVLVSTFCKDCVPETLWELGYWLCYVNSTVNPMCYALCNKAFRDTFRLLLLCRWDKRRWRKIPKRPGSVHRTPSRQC

On to `COc1cccc2c1C(=O)c1c(O)c3c(c(O)c1C2=O)C[C@@](O)(C(=O)CO)C[C@@H]3O[C@H]1C[C@H](N)[C@H](O)[C@H](C)O1`, for which the Potency was 501 nM (active) in assay [1]; 1580 nM (active) in assay [2]; 3160 nM (active) in assay [3]; 5010 nM (active) in assay [4]; 3160 nM (active) in assay [5]; 6310 nM (active) in assay [6]. Besides, the Potency in [7] was 1260 nM (active); in assay [8], 398 nM (active); in assay [9], 501 nM (active); in [10] it was 501 nM (active).
With `CCCCC(CC)CN=C(N)NC(N)=NCCCCCCN=C(N)NC(N)=NCC(CC)CCCC` (centres undefined), the molecule was classed as inactive in assay [11] and in assay [12].
For `OCc1ccccc1O`, the result in [11] and in assay [12] was inactive.
With `CC(CCc1ccccc1)NCC(O)c1ccc(O)c(C(N)=O)c1` (centres undefined), the molecule was classed as inactive in [11] and in assay [12].
Consider `O=C(O)CCCCC(=O)O`, for which the Potency entry in [1], in assay [2], in assay [3], in assay [4], in [5] and in [6] was “inactive” throughout. Besides, the Potency entry in [7], in assay [8], in assay [9] and in [10] was “inactive” each time.
Turning to `CC(=O)O[C@]1(C(C)=O)CC[C@H]2[C@@H]3C[C@H](C)C4=CC(=O)CC[C@]4(C)[C@H]3CC[C@@]21C`, the Potency in assay [1] and in assay [10] was 31600 nM (active) each time. In addition, the Potency result in assay [2], in assay [3], in assay [4], in assay [5], in assay [6] and in [7] was “inactive” each time. Further, in [8], the Potency result was “inactive”.
As to `CC(O)C(=O)O` (centres undefined), the Potency entry in [1], in assay [2], in assay [3], in assay [4], in assay [5] and in [6] was “inactive” throughout. The Potency result in [7], in assay [8], in [9] and in assay [10] was “inactive” each time.
For `CN(C)CC/C=C1\c2ccccc2Sc2ccc(Cl)cc21`, the outcome in [11] and in [12] was inactive.
Consider `CCCC(=O)Nc1ccc(OCC(O)CNC(C)C)c(C(C)=O)c1` (centres undefined), for which the result in assay [11] and in [12] was inactive.
Turning to `CCn1cc(C(=O)O)c(=O)c2cnc(N3CCCC3)nc21`, the outcome in assay [11] and in assay [12] was inactive.
For the molecule `Oc1cc(O)c2c(c1)O[C@H](c1ccc(O)c(O)c1)[C@H](O)C2`, the outcome in [13], in assay [14] and in assay [16] was inactive. Also, the Potency result in [15] is “inactive”.
Consider `COc1cc(NS(C)(=O)=O)ccc1Nc1c2ccccc2nc2ccccc12`, for which, in assay [15], the Potency is 10000 nM (active).
On to `O=C1CCC(c2ccc(-n3ccnc3)cc2)=NN1`, for which the call in assay [13], in assay [14] and in assay [16] was inactive. Further, the Potency result in [15] was “inactive”.
For `CC(C)COC(=O)OCN1C(=O)CN(CCN2CC(=O)N(COC(=O)OCC(C)C)C(=O)C2)CC1=O`, the Potency result in assay [15] is “inactive”. For the same molecule, the call in [16] was inactive.
`CN1CCN(C(c2ccccc2)c2ccccc2)CC1`: the call in [11] and in [12] was inactive.
Regarding `N[C@@H](Cc1cnc[nH]1)C(=O)O`, the call in assay [13], in assay [14] and in assay [16] was inactive. The Potency entry in [15] is “inactive”.
On to `CNCCC=C1c2ccccc2CCc2ccccc21`, for which the molecule was classed as inactive in assay [11], in [12] and in [16].
For the molecule `COc1cccc2c1C(=O)c1c(O)c3c(c(O)c1C2=O)C[C@@](O)(C(C)=O)C[C@@H]3O[C@H]1C[C@H](N)[C@H](O)[C@H](C)O1`, the Potency in assay [1] was 1580 nM (active); in assay [2], 631 nM (active); in [3] it was 794 nM (active); in [4], 3980 nM (active); in [5] it was 12600 nM (active); in [6], 1000 nM (active). For the same molecule, the values for the Potency in assay [7], in [8] and in assay [9] were 1000 nM (active), 398 nM (active) and 316 nM (active), respectively.
As to `O=C1OCCN1/N=C/c1ccc([N+](=O)[O-])o1`, the call in assay [11] and in assay [12] was inactive.
Turning to `CN1CCC[C@@H]1c1cccnc1`, the outcome in [13] and in assay [16] was inactive.
